In PubChem BioAssay (NCI):
This is part of a sample that, as a whole, favours compounds with a hit. Of some 83,000 tested, about 20% had one in any assay.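 96-well plates, one dose, 48 hours. Percent growth reported; active if below 10.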 Values without a mark were called inactive. Activity calls are given as the source filed them.

System: U251 CNS
Assay: NCI-60 one-dose screen, 48 h (100 = growth as untreated, 0 = no growth, -100 = all killed)
Details: 10 µM unless noted

Structure (SMILES)	growth
NS(=O)(=O)c1ccc(-n2cc(CC=O)nn2)cc1	102%
COc1ccc(N)cc1C(=O)Nc1cccc(-c2cc(=O)c3c(OC)c(OC)c(OC)cc3o2)c1	49.9%
O=C(CSc1nnc(-c2ccc(Cl)cc2)n1-c1ccccc1)Nc1ccc(F)cc1	6.66% (active)
O=C(c1cccc(F)c1)n1ccc2cc(NC(=S)Nc3cccnc3)ccc21	95.1%
O=C(O)c1ccc(-n2cc(CNc3ccc(Cl)cc3)c(-c3ccc(F)cc3)n2)cc1	90.4%
CCC(CC)N1C(=O)/C(=c2\sc3n(c2=O)C2C(NN=3)N(CC)C(=O)N2CC)c2ccccc21 (stereo not drawn)	27.1%

System: PC-3 prostate
Assay: as above
Details: 10 µM unless noted

Structure (SMILES)	growth
COc1ccc(-c2nn(-c3ccccc3)cc2/C=C/C(=O)c2ccc(NC(=O)CCCCCCC(=O)NO)cc2)cc1	95.8%
O=C(NCCCNc1cc(-c2cn(-c3ccccc3)nc2-c2cccc(O)c2)ccn1)Nc1cccc(C(F)(F)F)c1	27.1%
O=C(/C=C/c1cccc(O)c1)c1ccc(O)cc1	65.3%
C#Cc1ccc(NC(=O)c2ccc(/C=C/C(=O)c3nccn3C)cc2)c(F)c1	29.9%
O=C(Nc1ccc(F)cc1)c1cc(-c2ccc(F)cc2F)ccc1O	5.81% (active)
Cc1ccc(NC(=O)c2ccc(CN3CCN(C)CC3)c(C(F)(F)F)c2)cc1Oc1ccc(-c2[nH]nc3ncnc(N)c23)cc1	78.7%
N#Cc1c(NC(=O)c2ccccc2C(F)(F)F)sc2c1CCC(=O)C2	13%
CCN(CC)c1ccc2cc(C(=O)NCCOCCOCCOCCn3cc(CCC(=O)Nc4ccc(C(=O)c5ccc(NC(=O)OC(C)(C)C)cc5)cc4)nn3)c(=O)oc2c1	39.4%
CS(=O)(=O)c1ccc(-c2nn(-c3ccccc3)cc2/C=N/NC(=O)c2ccncc2)cc1	98.2%
Cc1ccc(S(=O)(=O)N/N=C/c2cn(-c3ccc(F)cc3)nc2-c2ccc(S(C)(=O)=O)cc2)cc1	95.4%
CS(=O)(=O)c1ccc(-c2nn(-c3ccccc3)cc2/C=C/C(=O)c2ccc(Br)cc2)cc1	89.1%
O=C(NCCCNc1cc(-c2cn(-c3ccccc3)nc2-c2cccc(O)c2)ccn1)Nc1ccc(F)cc1	16%
CN1C(=O)N(C)C2C1NN=c1s/c(=C\c3ccccn3)c(=O)n12 (stereo not drawn)	94.8%
Fc1ccc(-c2cc3nc(C(Cl)Cl)nc(-c4cccs4)n3n2)cc1	1.42% (active)
COc1ccc([C@H]2c3[nH]c4ccccc4c3C[C@@H]3C(=O)N(C4CCN(Cc5ccccc5)CC4)CC(=O)N23)c(OC)c1	48.1%
Cn1ccnc1C(=O)/C=C/c1ccc(C(=O)Nc2ccc(NC(=O)CCNC(=O)c3csc(Br)n3)cc2)cc1	48%

Structure (SMILES)	growth
Cc1nn(-c2ccccc2)cc1/C=N/Nc1nc(Nc2ccccc2)nc(Nc2ccc(S(N)(=O)=O)cc2)n1	1.45% (active)
COCCC[C@H]1O[C@@](O)([C@H](C)[C@@H]2CC(OC)C(O)/C=C(C)/C=C(C)/C=C(\C)C(OC3O[C@@H](C)[C@H](O)C(O)[C@@H]3O)C(C)/C=C(C)/C=C(OC)/C=C(\C)C(=O)O2)C(OC)C(O)[C@]1(C)O[C@H]1C[C@@H](O)[C@H](O[C@H]2C[C@](C)(O)[C@H](O)C(C)O2)C(C)O1 (stereo partly drawn)	27.8%
COc1ccc(N2C(=O)c3cc(OC)c(OC)cc3NC2SCc2ccccc2)cc1 (stereo not drawn)	102%
Cc1cc2nc(C(Cl)Cl)nc(-c3ccco3)n2n1	73%
O=C(NCCCNc1cc(-c2cn(-c3ccccc3)nc2-c2cccc(O)c2)ccn1)Nc1cc(C(F)(F)F)cc(C(F)(F)F)c1	39.9%
Cc1ccc(NC(=O)c2ccc(CN3CCN(C)CC3)c(I)c2)cc1Oc1ccc(-c2[nH]nc3ncnc(N)c23)cc1	75.2%
Cc1ccc(-n2cc(/C=C/C(=O)c3ccc(S(C)(=O)=O)cc3)c(-c3ccc(S(C)(=O)=O)cc3)n2)cc1	86.6%
COc1cc(/C=C/C(=O)c2ccc(NC(=O)CSc3nnc(-c4ccc5nc(-c6ccccc6)[nH]c5c4)o3)cc2)cc(OC)c1OC	99%
O=c1oc2ccc(-c3ccc(F)cc3F)cc2c(=O)n1-c1cccc(C(F)(F)F)c1	6.82% (active)
NCCN1CCN(c2nc(-c3ccccc3)nc3nc(-c4ccccc4)oc23)CC1	15%
CNC(=O)c1cc(N2CCc3cc(NC(=O)Nc4ccc(Cl)c(Cl)c4)ccc32)ccn1	65.2%
NS(=O)(=O)c1ccc(-n2cc(CC=O)nn2)cc1	100%
O=C(CSc1nnc(-c2ccc(Cl)cc2)n1-c1ccccc1)Nc1ccc(F)cc1	99.9%
O=C(c1cccc(F)c1)n1ccc2cc(NC(=S)Nc3cccnc3)ccc21	96.5%
O=C(O)c1ccc(-n2cc(CNc3ccc(Cl)cc3)c(-c3ccc(F)cc3)n2)cc1	89%
CCC(CC)N1C(=O)/C(=c2\sc3n(c2=O)C2C(NN=3)N(CC)C(=O)N2CC)c2ccccc21 (stereo not drawn)	33.7%
